Only some compounds are listed: those with a hit (about 13% of all), similar ones and a draw of the others.
USP10 inh: inhibitors of human USP10 deubiquitinase | Q14694 | purified USP10, Ub-rhodamine fluorescence, 60 min | inhibition, % at 20 µM | actives 1.1% (n = 47,000) | AID 1645856
USP30 inh: inhibitors of human USP30 deubiquitinase. Q70CQ3. inhibition, % at 25 µM. purified USP30, Ub-rhodamine cleavage fluorescence. actives 5.3% (n = 47,000)
USP8 inh: human USP8 deubiquitinase inhibition | P40818 | AID 1645853 | actives 4.2% (n = 47,000) | inhibition, % at 20 µM | purified USP8, Ub-rhodamine cleavage fluorescence, 30 min
USP17 inh: inhibitors of human USP17 deubiquitinase | actives 6.5% (n = 47,000) | AID 1645855 | inhibition, % at 50 µM | purified USP17, Ub-rhodamine cleavage fluorescence, 3 h
USP28 block: inhibitors of human USP28 deubiquitinase | Q96RU2 | purified USP28, Ub-rhodamine cleavage fluorescence, 30 min | inhibition, % at 25 µM | actives 3% (n = 47,000) | AID 1645857
OTUD3 block: human OTUD3 deubiquitinase inhibition; purified OTUD3, Ub-rhodamine fluorescence, 2 h; Q5T2D3; actives 0.7% (n = 47,000); inhibition, % at 25 µM
An asterisk follows results filed as active; nt = no result shown. Cut-off read from the data, not from the text of the source: active = inhibition above about 30%; inactive = the rest.

SMILES | USP10 inh | USP30 inh | USP8 inh | USP17 inh | USP28 block | OTUD3 block
CNc1cccc(C2CN(C(=O)c3n[nH]c4c3CCC4)CCO2)n1 (centres undefined) | -2 | -7 | 0 | -5 | -6 | -6
COc1ccc(-c2nnc(SCC(=O)Nc3ccc(C)cc3)n2C2CCCCC2)cc1OC | -1 | 48* | 9 | 34* | 15 | 17
COc1cccc(NC(=O)CCn2c(=O)c3cccn3c3ccccc32)c1 | 0 | -139 | 5 | -72 | -19 | -41
O=c1c2ccsc2ncn1Cc1ccccc1F | 0 | 1 | 2 | -14 | 32* | -8
COc1cc(NC(=O)c2ccccc2)c(OC)cc1NC(=O)CCC(=O)N(c1ccccc1)c1ccccc1 | 8 | 58* | -1 | 62* | 18 | 25
CCOc1ccc(C(=O)N2CCC(c3nc(C)ncc3-c3cc(C)no3)CC2)o1 | 1 | 36* | 7 | 11 | 15 | 12
Cc1ccc2nc(-c3ccccc3O)c(Nc3ccc(Cl)cc3)n2c1 | 6 | -5 | 76* | 24 | -4 | 6
Cc1cccc(-n2nc(C)c3c2NC(=O)CC3C(=O)c2cc3ccccc3o2)c1 (centres undefined) | 10 | 3 | -4 | 70* | -15 | -6
Cc1c(CN2C[C@H]3NC(=O)c4ccccc4C(=O)[C@@]3(C)C2)oc2ccccc12 | 2 | -1 | -6 | -7 | -2 | -6
COc1ccc(-c2nc(CNC(=O)COc3ccc(C)cc3)cs2)cc1 | 7 | 12 | 7 | 57* | 7 | 9
Cc1nc2ccccc2nc1SCC(=O)Nc1ccc2c(c1)OCO2 | -1 | 66* | 2 | 47* | 6 | 8
O=C1CC2(CCC(=O)N(CC(=O)N3CCCC3)CC2)Oc2ccccc21 (centres undefined) | 0 | 13 | 6 | 7 | 5 | 6
O=C(CSc1n[nH]c2nc3ccccc3n12)Nc1ccc2[nH]c(=O)[nH]c2c1 | 10 | -22 | 70* | -3 | -4 | 6
COc1ccc(CCNC(=O)c2cc3ccccc3s2)cc1OC | 0 | -26 | -14 | -18 | 86* | -17
Cc1ccc(C)c(CSc2ncnc3nc[nH]c23)c1 | 3 | -8 | -19 | -6 | 40* | -3
COc1cc(OC)cc(C(=O)NCc2[nH]nc3ccccc23)c1 | 2 | 19 | 2 | 9 | 31* | 12
COc1ccc(OC)c(-n2c(SCC(=O)N3CCc4ccccc43)nnc2-c2cccc(S(=O)(=O)N(C)C)c2)c1 | 7 | 49* | 11 | 48* | 43* | 32*
CC12CCN(C(=O)CCc3ccccc3)CCN1C(=O)N(Cc1ccccn1)C2=O (centres undefined) | -3 | 15 | 11 | 5 | 16 | 11
Cc1cccc(N2CCN([C@@H]3CS(=O)(=O)C[C@H]3S(=O)(=O)c3ccccc3)CC2)c1C | 1 | 0 | 2 | -6 | 0 | -1
CC(=O)Nc1ccc(S(=O)(=O)N(Cc2cc3ccc(C)cc3[nH]c2=O)CC2CCCO2)cc1 (centres undefined) | -2 | -24 | 7 | 1 | -3 | 2
CC1CCN(c2nc(F)c3c(c2F)S(=O)(=O)CCN3CC2CCCO2)CC1 (centres undefined) | 6 | -9 | -39 | -17 | -6 | -4
Cc1cc2n(n1)CCCN2C(=O)CCC(=O)N1CCN(c2cccc(Cl)c2)CC1 | -2 | -1 | -8 | -8 | 7 | 9
Cn1c(=O)c(C(=O)NCc2ccc(F)cc2)nc2ccccc21 | -2 | nt | -3 | -9 | nt | 1
CC(C)NC(=O)c1cccc(-c2noc(CCC3CCCC3)n2)c1 | -5 | 4 | -13 | -13 | -5 | -4
O=C1CCCC[C@]2(CN(Cc3ccc(N4CCCCC4)cc3F)C[C@H]2c2ccccn2)N1 | 0 | -217 | 21 | -4 | -56 | -45
Fc1ccc(-c2cc3n(c2)CCc2cc4c(cc2-3)OCO4)cc1 | -4 | -234 | 47* | -23 | -31 | -35
COc1cccc2[nH]c(C(=O)N3CCC(n4c(C)nc5cccnc54)CC3)cc12 | -6 | 0 | -4 | -4 | 3 | -4
COc1ccc(-c2cc(C(=O)Nc3n[nH]c4nc(C)ccc34)[nH]n2)c(OC)c1 | 1 | 4 | 56* | 32* | 4 | 2

From PubChem BioAssay
